Experimental findings from PubChem BioAssay (NCATS) are described below.

Results filed as inconclusive are left out. A number with no mark means an inactive call. The source made the active and inactive calls. Calls come from the whole dose curve; as a rule, active = well fitted inhibition curve with a large enough effect; inconclusive = small, poorly fitted or top-dose-only effect; inactive = flat fitted curve, though single readings scatter.

Common to all, as to experiment: qHTS profiling for inhibitors of Plasmodium falciparum proliferation (AID 504749); note: nearly all actives have a fitted effect of over 60% in size
Common to all, as to settings: P. falciparum in erythrocytes, SYBR Green DNA, 72 h; series mostly up to 28.7 µM
A general note: qHTS replaces the single test concentration by a dilution series.

For one test, the system named is PC15. In a few lines:
(§1)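 Each compound contacts P. falciparum-infected red blood cells for 72 h at 37 C; lysis buffer (Tris, EDTA, saponin, Triton X, SYBR Green I) is added and fluorescence measured next morning; values normalized to controls.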

A further test has as its system PC26. In outline: as §1
The test system of the next test is PC49. In a few lines:
as §1

A further test concerns SC27B. In a few lines:
as §1

The test system of a further test is TAB109. In a few lines:
as §1

The next test deals with TAB113. In outline:
as §1

The subject of the next test is TAB165. In outline: as §1
The next test relates to W2. In a few lines:
as §1
Potency is the fitted concentration of half-maximal effect.

Consider `O=C(O)/C=C/c1ccccc1`, for which the Potency entry with PC15, in the test on PC26, with PC49, in the test with SC27B, in the test with TAB109 and with TAB113 was “inactive” throughout. The Potency entry in the test on TAB165 and with W2 was “inactive” in each case.
Regarding `FCOC(C(F)(F)F)C(F)(F)F`, the Potency entry with PC15, with PC26, with PC49, in the test on SC27B, in the test with TAB109 and in the test on TAB113 was “inactive” throughout. Also, the Potency entry in the test with TAB165 and in the test on W2 was “inactive” in each case.
`CC(C)OC(=O)Nc1ccc2nc(-c3cscn3)[nH]c2c1`: the Potency result in the test on PC15, in the test with PC26, in the test on PC49, in the test on SC27B, in the test on TAB109 and in the test on TAB113 was “inactive” throughout. In addition, the Potency entry in the test on TAB165 and with W2 was “inactive” throughout.
In the case of `C=Cc1ccc(S(=O)(=O)O)cc1`, the Potency result in the test with PC15, with PC26, with PC49, with SC27B, with TAB109 and in the test with TAB113 was “inactive” each time. The Potency result in the test with TAB165 and in the test with W2 was “inactive” each time.
`Cc1ccc(C(C)(C)c2ccc(C)cc2)cc1`: the Potency entry in the test on PC15, in the test on PC26, with PC49, in the test with SC27B, with TAB109 and with TAB113 was “inactive” each time. Besides, the Potency result with TAB165 and in the test on W2 was “inactive” each time.
With `O=C(O)[C@H]1C(=CCO)O[C@H]2CC(=O)N12`, the Potency result in the test on PC15, in the test on PC26, in the test with PC49, with SC27B, with TAB109 and with TAB113 was “inactive” in each case. Further, the Potency result in the test with TAB165 and with W2 was “inactive” in each case.
With `CC(=O)Oc1cc(C(F)(F)F)ccc1C(=O)O`, the Potency result in the test with PC15, in the test with PC26, with PC49, in the test on SC27B, in the test on TAB109 and with TAB113 was “inactive” each time. The Potency entry in the test with TAB165 and with W2 was “inactive” throughout.
`[O]=[Bi][O][Bi]=[O]`: the Potency entry with PC15, in the test with PC26, with PC49, with SC27B, with TAB109 and in the test with TAB113 was “inactive” throughout. The Potency result in the test on TAB165 and in the test on W2 was “inactive” each time.
With `CCC(Cc1c(I)cc(I)c(O)c1I)C(=O)O` (stereo not drawn), the Potency entry in the test on PC15, with PC26, in the test on PC49, with SC27B, in the test with TAB109 and with TAB113 was “inactive” each time. In addition, the Potency entry in the test on TAB165 and in the test with W2 was “inactive” each time.
Turning to `CC(C)(C)c1ccc2c(S(=O)(=O)O)c(C(C)(C)C)ccc2c1`, the Potency entry in the test on PC15, in the test with PC26, in the test on PC49, in the test on SC27B, in the test on TAB109 and in the test on TAB113 was “inactive” in each case. Also, the Potency result in the test on TAB165 and in the test on W2 was “inactive” each time.
In the case of `CC(=O)Nc1ccc(OC(=O)c2ccccc2O)cc1`, the Potency entry with PC15, in the test on PC26, with PC49, in the test with SC27B, in the test with TAB109 and with TAB113 was “inactive” in each case. Besides, the Potency entry with TAB165 and in the test on W2 was “inactive” throughout.
Consider `CC(C)[C@H](N)C(=O)OCC(CO)OCn1cnc2c(=O)[nH]c(N)nc21` (stereo partly drawn), for which the Potency entry in the test with PC15, in the test on PC26, in the test on PC49, with SC27B, with TAB109 and in the test with TAB113 was “inactive” in each case. Besides, the Potency entry in the test with TAB165 and in the test on W2 was “inactive” each time.
For `CCC(C(=O)NC(N)=O)c1ccccc1` (stereo not drawn), the Potency result in the test on PC15, with PC26, with PC49, in the test on SC27B, in the test on TAB109 and in the test with TAB113 was “inactive” throughout. The Potency result in the test on TAB165 and with W2 was “inactive” in each case.
As for `Cc1cc(=O)c(C(=O)N[C@@H](C(=O)N[C@@H]2C(=O)N3C(C(=O)O)=C(CSc4nnnn4C)CS[C@H]23)c2ccc(O)cc2)c[nH]1`, the Potency result with PC15, in the test with PC26, with PC49, in the test on SC27B, with TAB109 and in the test on TAB113 was “inactive” in each case. Moreover, the Potency entry in the test on TAB165 and with W2 was “inactive” throughout.
With `ClC(Cl)Cl`, the Potency entry in the test on PC15, in the test with PC26, in the test on PC49, with SC27B, with TAB109 and in the test with TAB113 was “inactive” in each case. Besides, the Potency result in the test with TAB165 and with W2 was “inactive” in each case.
On to `CC1CCC(NC(=O)N(CCCl)N=O)CC1` (stereo not drawn), for which the Potency entry with PC15, with PC26, with PC49, with SC27B, with TAB109 and in the test on TAB113 was “inactive” in each case. Besides, the Potency result in the test on TAB165 was “inactive”. The Potency in the test with W2 is 10.7 µM (active).
As for `C=CC[C@@H]1/C=C(\C)C[C@H](C)C[C@H](OC)[C@H]2O[C@@](O)(C(=O)C(=O)N3CCCC[C@H]3C(=O)O[C@H](/C(C)=C/[C@@H]3CC[C@@H](O)[C@H](OC)C3)[C@H](C)[C@@H](O)CC1=O)[C@H](C)C[C@@H]2OC`, the Potency in the test with PC15 is 2.24 µM (active); with PC26, 1.69 µM (active); in the test with PC49 it was 2 µM (active); with SC27B it was 1.78 µM (active); with TAB109 it was 2 µM (active); in the test on TAB113, 1.78 µM (active). The results for the Potency in the test with TAB165 and with W2 were 1.41 µM (active) and 0.338 µM (active), respectively.
For `CCOC(=O)c1c[nH]c2cc(OCC(C)C)c(OCC(C)C)cc2c1=O`, the Potency in the test with PC15 is 0.112 µM (active); in the test with PC26 it was 0.12 µM (active); in the test with PC49 it was 0.141 µM (active); in the test with SC27B it was 0.1 µM (active); in the test on TAB109 it was 0.0891 µM (active); with TAB113, 0.112 µM (active). Also, the Potency with TAB165 is 0.0708 µM (active); in the test on W2, 0.0536 µM (active).
As to `c1ccc2ccccc2c1`, the Potency result in the test on PC15, in the test with PC26, in the test with PC49, in the test on SC27B, in the test on TAB109 and with TAB113 was “inactive” throughout. The Potency result with TAB165 and in the test on W2 was “inactive” throughout.
With `CNC(=O)C[C@@H](N)C(=O)N[C@@H](C(=O)N[C@@H]1C(=O)N2[C@@H]1SC(C)(C)[C@@H]2C(=O)O)c1ccc(O)cc1`, the Potency result with PC15, in the test on PC26, in the test on PC49, in the test on SC27B, in the test with TAB109 and in the test with TAB113 was “inactive” in each case. Moreover, the Potency result with TAB165 and in the test on W2 was “inactive” each time.
Regarding `O=C(CCCCCCCCCCCCC1CCCC1)Nc1ccc(S(=O)(=O)c2ccc(NC(=O)CCCCCCCCCCCCC3CCCC3)cc2)cc1`, the Potency result in the test with PC15, in the test on PC26, in the test on PC49, with SC27B, in the test on TAB109 and with TAB113 was “inactive” each time. Also, the Potency entry in the test with TAB165 and in the test with W2 was “inactive” in each case.
On to `CC(C)CCC[C@@H](C)[C@H]1CC[C@H]2[C@@H]3CC=C4C[C@@H](O)CC[C@]4(C)[C@H]3CC[C@]12C`, for which the Potency entry in the test with PC15, in the test with PC26, in the test with PC49, in the test with SC27B, in the test with TAB109 and with TAB113 was “inactive” in each case. The Potency result with TAB165 and in the test with W2 was “inactive” each time.
In the case of `CCOC(=O)Cc1ccc(-c2ccccc2)cc1`, the Potency entry with PC15, in the test on PC26, in the test with PC49, in the test with SC27B, with TAB109 and with TAB113 was “inactive” in each case. Moreover, the Potency result in the test with TAB165 and in the test with W2 was “inactive” in each case.
`CC(C)c1ncc([N+](=O)[O-])n1C`: the Potency result in the test on PC15, with PC26, in the test on PC49, in the test with SC27B, with TAB109 and in the test with TAB113 was “inactive” in each case. Moreover, the Potency result with TAB165 and with W2 was “inactive” throughout.
Take `COc1cc(C)c(/C=C/C(C)=C/C=C/C(C)=C/C(=O)O)c(C)c1C`: the Potency entry with PC15, in the test with PC26, in the test on PC49, in the test on SC27B, with TAB109 and in the test on TAB113 was “inactive” each time. The Potency entry in the test on TAB165 and in the test on W2 was “inactive” each time.
Turning to `CSc1nc2cc(Oc3cccc(Cl)c3Cl)c(Cl)cc2[nH]1`, the Potency in the test with PC15 was 8.91 µM (active); in the test with PC26 it was 5.36 µM (active); with PC49 it was 12.6 µM (active); with SC27B, 12.6 µM (active); with TAB109, 7.94 µM (active); in the test on TAB113, 8.91 µM (active). Also, the Potency in the test with TAB165 was 7.94 µM (active); in the test with W2 it was 6.75 µM (active).
